Among the data in PubChem BioAssay AID743279 (National Center for Advancing Translational Sciences (NCATS), 2014) are activity change values, retold here.

SMILES strings stand for the structures. Screen size: about 360,000 compounds; about 17,000 (4.7%) were called active. Not shown: some 5% with an inconclusive outcome. This excerpt belongs to a sample that is enriched for actives. A number with no mark means an inactive call. Rule as the data show it: active = activity change below about -50%; inconclusive = mostly about -30% to -49%; inactive = weaker than that.
% is scaled to controls: 0 for no effect and ±100 for the full control effect.

The assay can be described thus: qHTS for Inhibitors of Inflammasome Signaling: IL-1-beta AlphaLISA Primary Screen. Particulars: THP-1 LPS/ATP IL-1B secretion, 16 h; at 57.5 µM, stronger effect = lower value. An excerpt: Inflammasomes are a set of intracellular multi-protein complexes that enable autocatalytic activation of inflammatory caspases and drive the innate immune response to counter harmful agents. […] A qHTS assay, based on AlphaLISA technology, was developed to screen the Molecular Libraries Small Molecule Repository (MLSMR) to look for novel inflammasome inhibitors. The assay detects IL-1B using AlphaLISA anti-IL-1B acceptor and donor beads. A decreased emission signal, indicating reduced IL-1B secretion, is the desired outcome for this assay. NIH Chemical Genomics Center [NCGC] NIH Molecular Libraries Probe Centers Network [MLPCN] MLPCN Grant: MH095513 Assay Provider: Shyam Biswal Ph.D., Johns Hopkins University Immunity. 2012 Jul 27;37(1):85-95. PMID: 22819042 [2] Curr Pharm Des. 2012;18(16):2320-8. PMID: 22390695
Three microliters containing 3000 THP-1 cells were dispensed into the wells of solid, white, tissue culture treated Greiner 1,536-well plates. Library compounds and positive control, Glyburide, were pin-transferred (23 nL) by a Kalypsys pin-tool equipped with a 1,536-pin array, resulting in final compound concentration ranges of 2.5 nM to 57.5 uM. After 1 hr of cell culture incubation (37 °C, 5% CO2), 1 microL of 1 microg/mL lipopolysaccharide (250 ng/mL, final) and 5 mM ATP (1.25 mM, final) were added to stimulate the cells. After 16 hr of cell culture incubation with the compounds, 1.5 uL of anti-IL-1B acceptor beads (6 ug/mL, final) and biotinylated antibody (0.6 nM, final) were added to the plate, followed by a 1 hr incubation at ambient temperature. To detect the secreted IL-1B, 1.5 uL of AlphaLISA SA-Donor beads (24 ug/mL, final) were added, followed by 30 min of incubation in the dark at ambient temperature. The AlphaLISA signal was read by a PerkinElmer EnVision plate reader with an ultrasensitive luminescence detector and 1536 Plate HTS AlphaScreen aperture (excitation of 680nm and emission of 615nm).
(In general: qHTS replaces the single test concentration by a dilution series.)
Take `COc1ccc(-c2cc(C(=O)N(C)CC(=O)Nc3ccccc3Cl)c3ccccc3n2)cc1OC`: the activity change is -52.1% (active).
In the case of `Cc1cccc(NC(=O)c2nc[nH]c2C(=O)NCC(=O)OCc2ccccc2)c1`, the activity change was 5.22%.
For the compound `COc1ccc(CCNC(=O)C(Sc2ccccn2)c2ccccc2)cc1OC` (stereo not given), the activity change was -6.65%.
Under `COc1ccc(C(=O)Nc2ccc(F)cc2F)cc1` stands -11.8%.
Under `COc1cccc(/C=C/C(=O)OCC(=O)N2CCN(c3ccccc3)CC2)c1` stands -25.8%; under `CN(C(=O)c1cccc(NC(=O)Cc2ccc(NC(=O)C3CCN(C(=O)C4CCCCC4)CC3)cc2)c1)C1CCC1`, -1.34%; under `Cc1cc(NC(=O)/C=C/C(=O)N(CC(=O)NC2CCCC2)c2ccc(F)cc2)no1`, -87.8% (active).
As for `C=CC[C@@H](Cc1ccc(F)cc1)C(=O)OC[C@H]1CCCN1C(=O)[C@H](CC=C)CC(=O)N(CCO)Cc1ccccc1`, the activity change is -21.2%.
In the case of `NC(=O)C1(Nc2ccc(-c3ccccc3)cc2)CCCC1`, the activity change is 3.69%.
Take `COc1ccccc1C(=O)NC(CCSC)C(=O)N1CCN(C/C=C/c2ccccc2)CC1` (stereo not given): the activity change is -8.53%.
With `CSc1ccc(CCNC(=O)CS(=O)(=O)Cc2nc(-c3ccccc3F)oc2C)cc1`, the activity change is 9.85%.
Regarding `CCN(CC)CCCNC(=O)c1c(O)c2cc(F)cc3c2n(c1=O)C(C)CC3` (stereo not given), the activity change was 67.3%.
Take `CCc1ccc(CNC(=O)C2CCN(c3nnc(C)c4c(C)n(-c5ccc(C)cc5)nc34)CC2)cc1`: the activity change was -55% (active).
The result for `N#CCSc1ccccc1NC(=O)CN1C(=O)NC(CCc2ccccc2)C1=O` (stereo not given) reads 12.1%; that for `CC[C@]12c3[nH]c4cc(CCC(=O)N(C)C)ccc4c3CCN1C(=O)[C@@H](CC(=O)NCCCN(C)C)C[C@@H]2C(=O)N1CCN(C(=O)c2ccco2)CC1`, 0%.
Under `N#CCSc1nc2c(c(=O)n1Cc1ccccc1)C1(CCCC1)Cc1ccccc1-2` stands 4.25%; under `CC1CC(C)CN(CCOc2cccc3ccccc23)C1` (stereo not given), -68.4% (active).
Turning to `CCCn1c(=N)n(CC(=O)c2ccc(Cl)c(Cl)c2)c2ccccc21`, the activity change was -91.6% (active).
Take `Nc1nc2cc(Cl)ccc2n1N`: the activity change is 32.9%.
The result for `COc1ccc(CNC(=O)c2ccc(-c3cccnc3)c3ccoc23)cc1OC` reads -14.6%; that for `CN1CCN(C(=O)c2ccc(-c3cc4nc(NCc5cccnc5)n(C)c(=O)c4s3)cc2)CC1`, -15.2%.
In the case of `CCOC(=O)c1c(-c2ccccc2)oc2cc(Br)c(O)cc12`, the activity change was 0%.
For `CCOC(=O)c1c(NC(=S)SC)sc(C(=O)N2CCc3ccccc3C2)c1C`, the activity change was 1.46%.
The result for `COc1cccc(C(=O)Nc2ccc3nc4n(c(=O)c3c2)CCCCC4)c1` reads 5.21%; that for `O=C(CC[C@H]1O[C@@H](n2ccc(=O)[nH]c2=O)[C@H](O)[C@@H]1O)N[C@H](Cc1ccccc1)C(=O)NCc1ccco1`, 17.1%.
Under `CN1CCN(C(=O)c2ccc(-c3ccc(Br)cc3)o2)CC1` stands -71.3% (active); under `CCn1ccnc1CN(C)C(=O)c1cc(COc2ccc(-n3cncn3)cc2)on1`, 21.7%.
The result for `Cc1ccc(Cc2c(-c3ccc(C)cc3)nc3c4ccccc4ccn23)cc1` reads 27.7%; that for `COc1ccc(NC2CCCN(C(=O)c3ccccc3-c3ncc[nH]3)C2)cc1` (stereo not given), 20.4%; that for `COC(=O)c1ccc(COC(=O)c2cnc(Cl)c(Cl)c2)cc1`, -13.4%.
As to `COc1ccc(/C=C/C(=O)OCC(=O)Nc2cccc(Oc3ccccc3)c2)c(OC)c1`, the activity change was -2.25%.
The result for `Cc1cc2oc(=O)cc(CN3CCN(Cc4ccccc4)CC3)c2cc1C` reads 1.1%; that for `CCNc1nc(Oc2ccc(C(=O)OC)cc2)nc(N2CCOCC2)n1`, 7.61%; that for `CCOC(=O)Cc1csc(NC(=O)CSc2ccc(Br)cc2)n1`, 35.1%.
Regarding `O=C(NCC1CCN(Cc2ccccc2Cl)CC1)Nc1cccc(Cl)c1`, the activity change was -75% (active).
Consider `Cc1cc(NC(=O)c2cc3ccccc3o2)no1`, for which the activity change was 45.3%.
For the compound `COCCNc1nc(NCc2ccc(NC(C)=O)cc2)c2sccc2n1`, the activity change is 29.5%.
Under `C[C@@H](NC(=O)OC(C)(C)C)c1nnc(S(=O)(=O)Cc2ccccc2)o1` stands -70.3% (active); under `CCC(O)C1CCN(Cc2cn(-c3ccc(OC)cc3)nc2-c2cccc(F)c2)CC1` (stereo not given), -60.7% (active).
As to `CCc1ccc(-c2nn(-c3ccccc3)cc2CSC(=N)N)cc1`, the activity change was -102% (active).
Under `COc1ccc(-c2nn(-c3ccccc3)cc2/C=N/Nc2ccccn2)cc1OC` stands 10.4%; under `COC(=O)CCCCCN1C(=O)NC(c2ccc(-c3ccccc3)cc2)C(C(=O)OCc2ccccc2)=C1C` (stereo not given), -1.28%; under `COc1cc(/C=N/O)cc(Br)c1OCc1cccc(Cl)c1`, -101% (active).
Under `CCOC(=O)C1=CC[C@@H](c2ccncc2)N(S(=O)(=O)c2ccc(C)cc2)C1` stands 57.8%.
Regarding `COc1ccc(-c2nc3cc(C)ccn3c2NC2CCCCC2)cc1SC1CCCCC1`, the activity change is -85% (active).
With `CN(C)c1cccc(NC(=O)c2ccc(-c3ccc(F)c(F)c3)c3ccoc23)c1`, the activity change was -82.3% (active).
`CC1(C)OC(=O)C2=C(C[C@@H](C3CCCCC3)O[C@@H]2c2ccc(Cl)cc2)O1`: the activity change is 0%.
Turning to `Cc1ccccc1N1CCN(Cc2nc(Cc3ccccc3F)no2)CC1`, the activity change is 15.1%.
As for `CCOC(=O)c1c(S(=O)(=O)NCC(=O)Nc2ccc(C)cc2)c(C)n(C)c1C`, the activity change is -6.41%.
`CC(C)c1ccc(C=NNc2ccc([N+](=O)[O-])cn2)cc1`: the activity change is 20.1%.
For `COc1ccc(-n2cnnc2SCC(=O)Nc2cccc(S(N)(=O)=O)c2)cc1`, the activity change is 23.2%.
Under `O=C1CCN(CCCc2ccccc2)CCN1CCO` stands -16.8%; under `Cc1cc(C)n(-c2nc(C(F)(F)F)nc3ccccc23)n1`, 21.5%.
Under `CCOC(=O)C1=C(C)N=c2s/c(=C\C(=O)OC)c(=O)n2C1c1ccc(OC)cc1` (stereo not given) stands 10.3%; under `CCCc1[nH]nc2c1C(c1ccc(OC)c(Cn3nc(C)c(Br)c3C)c1)C(C#N)=C(N)O2` (stereo not given), -67% (active).
For `Nc1nc(NC(=O)/C=C/c2ccc(F)cc2)nn1-c1ccccc1`, the activity change was -2.85%.
For `C[C@@H]1CN([C@@H](C)CO)C(=O)CCCn2nncc2CO[C@H]1CN(C)Cc1ccc(C(F)(F)F)cc1`, the activity change is 14.2%.
With `Cc1ccc(-c2cc(C(=O)NC3CCN(Cc4ccccc4)CC3)c3ccccc3n2)cc1`, the activity change was -4.22%.
The result for `CCOc1c(OC)cc(C2C(C#N)=C(N)Oc3n[nH]c(-c4ccncc4)c32)cc1OC` (stereo not given) reads 25.5%.
With `CNc1cncc(-c2cccc(C(=O)N3CCOCC3)c2)n1`, the activity change was -12.2%.
Under `N#C/C(=C/c1ccc(N2CCOCC2)o1)C(=O)N1CCOCC1` stands -6.13%; under `COc1ccc(Cn2c(C)c(C)c(C#N)c2NC(=O)Nc2ccc(F)cc2)cc1`, 31.5%.
Take `CCCCCc1ccc(-c2cn(Cc3ccc4ccccc4c3)nn2)cc1`: the activity change was -1.04%.
Under `Cc1ccc(N(NC(=O)C(C)(C)O)C(=O)c2ccccc2)cc1C` stands 38.2%; under `CC[C@H]1CN2CCc3cc(OC)c(OC)cc3[C@@H]2C[C@@H]1C[C@H]1NCCc2cc(OC)c(OC)cc21`, -106% (active); under `CCOc1ccc(N(CC(=O)NCC2CCCO2)S(=O)(=O)c2ccc(C)cc2)cc1` (stereo not given), 7.07%.
Under `COc1ccc(NC(=O)CSc2nnc(-c3ccccc3F)n2C2CC2)cc1S(N)(=O)=O` stands 15.5%.
The result for `Cc1cc2nc(-c3ccc(Cl)cc3)c(Cc3cccc(F)c3)n2c(C)c1Br` reads 0%; that for `CC(C)(C)NCc1cc(Br)ccc1OC1CCCC1`, -13.9%; that for `C/C(CC1CC(C)(C)OC1=O)=N/Nc1nc(-c2ccccc2)cs1` (stereo not given), -54.9% (active).
Take `Oc1ccccc1N1CCN(c2ncnc3sc(-c4ccccc4)cc23)CC1`: the activity change is -28.1%.
Regarding `O=C(CCCN1C(=O)C(c2ccccc2)Oc2cccnc21)Nc1ccccc1Br` (stereo not given), the activity change is -9.67%.
`Cc1ccc(S(=O)(=O)CCC(=O)OCC(=O)N(C)Cc2ccccc2)cc1`: the activity change is 8.91%.
Consider `Cc1cccc(N(C(=O)c2sc(C)nc2C)C(C(=O)NCC2CCCO2)c2ccccc2)c1` (stereo not given), for which the activity change is 17.8%.
Under `O=C(COc1ccc(Cl)cc1)NCCS(=O)(=O)N1CCN(c2ccc(F)cc2)CC1` stands 0.652%; under `CC(=O)Nc1cccc(-c2ccnc3c2CC(C)(C(=O)NCc2ccccc2)O3)c1` (stereo not given), 92.1%.
On to `Cc1cc(=O)c2ccc(NC(=O)c3ccccc3)cc2[nH]1`, for which the activity change is -15.4%.
For `Cc1cccc(C2c3c(n(C)c(=O)n(C)c3=O)N=C3c4ccccc4C(=O)C32)c1` (stereo not given), the activity change is 13.5%.
Under `CCOc1ccc(CN2CCCN(C)CC2)cc1` stands 14.6%; under `O=C(Nc1ccccc1)N1CCN(C2c3ccccc3-c3ccccc32)CC1`, -15.2%.
Consider `CC1(C)OC(=O)C2=C(C[C@@H](C3CC3)O[C@H]2c2ccc(Cl)cc2)O1`, for which the activity change is 6.02%.
As for `Cc1cc(Nc2ccc(C)c(C)c2)n2ncnc2n1`, the activity change is 3.66%.
Consider `N=c1n(Cc2ccc(Cl)cc2)c2ccccc2n1CC(O)c1ccco1` (stereo not given), for which the activity change was -59.8% (active).
Under `CC(C)(C)NC(=O)C(CCc1ccccc1)n1c(=O)c(-c2ccccc2)nc2ccccc21` (stereo not given) stands 0%; under `COc1ccc(Cl)cc1-n1c(=S)sc2c(=O)n(-c3ccc(F)cc3)c(SCC(=O)O)nc21`, 14.4%.
In the case of `COc1ccc(C(=O)O/N=C(\N)Cc2ccc(Cl)cc2Cl)cc1OC`, the activity change was -58.9% (active).
Under `Cc1ccc2cccc(OCCCOc3ccccc3CO)c2n1` stands -5.38%; under `Cc1cc2ccccn2c1C(=O)c1cccc(S(=O)(=O)N2CCOCC2)c1`, -17.1%; under `Cc1ccc(-c2csc(NC(=O)C3=COCCO3)n2)cc1C`, -88.1% (active).
Under `O=C(/C=C/c1ccc(F)cc1)NC(=S)NNC(=O)c1cccnc1` stands 20.7%.
